High-throughput results deposited in PubChem BioAssay by National Center for Advancing Translational Sciences (NCATS).
Rows were chosen to be rich in hits. Some 2.6% of all compounds tested hit in one or more screens of this group.
Cruzain inh noDet = qHTS Assay for Promiscuous and Specific Inhibitors of Cruzain (without detergent); Cruzipain (Trypanosoma cruzi), P25779; purified cruzain, Z-FR-AMC fluorescence, no detergent; Potency, µM, usual class: inhibitors; hit rate 2.3% among 200,000; AID 1476, 2009; note: nearly all actives have a fitted effect of over 40% in size
Target sequence (P25779 123-467 limits assumed): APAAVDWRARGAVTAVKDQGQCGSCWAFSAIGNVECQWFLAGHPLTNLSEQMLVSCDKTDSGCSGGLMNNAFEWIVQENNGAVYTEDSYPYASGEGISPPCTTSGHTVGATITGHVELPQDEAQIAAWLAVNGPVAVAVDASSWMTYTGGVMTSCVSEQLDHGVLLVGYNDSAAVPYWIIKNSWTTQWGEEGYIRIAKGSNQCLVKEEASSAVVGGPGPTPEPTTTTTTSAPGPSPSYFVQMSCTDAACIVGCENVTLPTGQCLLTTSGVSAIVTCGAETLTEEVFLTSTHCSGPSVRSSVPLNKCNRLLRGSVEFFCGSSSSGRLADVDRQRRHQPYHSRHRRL
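Detergent-free condition (0.00005% Triton X-100) in acetate buffer pH 5.5 with DTT. 1.5 nM enzyme and compound were pre-mixed 15 min, then 2 uM Z-FR-AMC substrate added; reaction progress from fluorescence change between first and third reads (60 s).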
Cruzain Triton = qHTS Assay for Promiscuous and Specific Inhibitors of Cruzain (with detergent). Cruzipain (Trypanosoma cruzi), P25779. purified cruzain, Z-FR-AMC fluorescence, 0.01% Triton. Potency, µM, hits mostly inhibitors. hit rate 0.43% among 200,000; note: nearly all actives have a fitted effect of over 40% in size
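Compounds were screened in titration against cruzain (1.5 nM) with 0.01% Triton X-100 to counter colloidal aggregation. Activity was the AMC fluorescence increase over 60 s after adding 2 uM Z-FR-AMC at pH 5.5.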
Of the large screens only hits and unclear results are named; the others gave an inactive call; ! = a repeat was not active. Calls come from the whole dose curve; as a rule, active = well fitted curve in the direction sought with a large enough effect; inconclusive = small, poorly fitted or top-dose-only effect, or another doubt; inactive = no such curve, though single readings can be large; an effect the other way counts as inactive or inconclusive.

Cc1nn(-c2ccccc2)c(N2CCCC2)c1/C=N/NC(=O)c1cc(-c2ccccc2)nc2ccccc12	Cruzain inh noDet 3.98µM
Nn1c(SCC(=O)Nc2ccccc2F)nc2ccccc2c1=O	none
Cc1ccc(NC(=O)N2N=C(c3ccc(F)cc3)CC2c2ccc(F)cc2)cc1 (stereo not given)	Cruzain inh noDet 1.3µM
O=C(Nc1ccc([N+](=O)[O-])cc1)c1cn(-c2ccccc2)nc1-c1cc2ccccc2o1	Cruzain inh noDet 7.9µM
O=C(Oc1ccc(-c2nccc(-c3ccccn3)n2)cc1)c1cccc(C(F)(F)F)c1	none
O=c1c(O)cc(C2Oc3cc(O)cc(O)c3CC2O)cc2c(C3Oc4cc(O)cc(O)c4CC3O)cc(O)c(O)c12 (stereo not given)	Cruzain Triton 25µM
COc1ccc(COc2cc(-c3cccc(OC)c3)nc3ccc(NC(=O)c4cccnc4)cc23)cc1	none
CC(C)[C@@H]1C(=O)N(S(C)(=O)=O)[C@H]2CCN(C(=O)/C=C\CN3CCCCC3)[C@@H]12	none
COc1ccc(NC(=O)CCC(=O)c2ccc(-c3ccccc3)cc2)cc1	Cruzain inh noDet 25.1µM
CCOC(=O)C(CC)Sc1nnc2c3cc(C)ccc3n(C)c2n1 (stereo not given)	Cruzain inh noDet inconclusive
COc1ccc(-c2nnc3sc(-c4ccccn4)nn23)cc1	none
Clc1ccccc1CNCCCSc1nnnn1-c1ccccc1	none
O=C(CCS(=O)(=O)c1cccs1)Nc1ccc(C(=O)Nc2cccc(Cl)c2)cc1	none
O=C(/C=C/Nc1cccc(C(F)(F)F)c1)c1ccc(Oc2ncccn2)cc1	Cruzain inh noDet inconclusive
Cc1ccccc1NC(=O)COC(=O)/C=C/c1cccc(C(F)(F)F)c1	Cruzain inh noDet 25.1µM
CCCCCc1ccc(S(=O)(=O)NCCc2ccncc2)cc1	none
CN1C(=O)C2(SCC(=O)N2c2cccc(C(F)(F)F)c2)c2ccccc21 (stereo not given)	Cruzain inh noDet inconclusive
COc1ccc(/C=N/NC(=O)c2ccccc2Cl)cc1CSc1nc2ccccc2s1	Cruzain inh noDet 15.8µM
COc1ccc(-c2c(C#N)c(SCC(=O)Nc3ccc(C)c(C)c3)nc(C)c2C(=O)Nc2ccc(Cl)cc2)cc1	Cruzain inh noDet 6.3µM
Cc1noc(C)c1CSc1nc2sc(C)c(C)c2c(=O)n1-c1ccccc1	none
CCC(=O)C1=C(c2ccc(Cl)cc2)N(C(=O)CC)n2c(C)nnc2S1	none
Cc1c(C(=O)OCC2CCCO2)[nH]c2c1C(=O)CC(c1ccco1)C2 (stereo not given)	none
O=C(CO/N=C1\CCCc2nonc21)Nc1ccccc1Cl	none
COc1cccc(/C=N/NC(=O)c2cc3cc([N+](=O)[O-])ccc3s2)c1O	Cruzain inh noDet 10µM, Cruzain Triton 3.55µM
N#Cc1c(-n2ncnc2-c2cccc(Cl)c2)sc2c1CCCCC2	none
COc1ccccc1-c1cc(-c2ccc(C)cc2)nc(SCc2nnc(-c3ccccc3)o2)c1C#N	Cruzain inh noDet 4µM
Cc1ccc(-c2nnn(CC(=O)N(c3cccc(O)c3)C(C(=O)NC(C)(C)C)c3cccs3)n2)o1 (stereo not given)	none
COc1ccc(N2CCN(C(=O)CCc3c(C)nc4c(-c5ccccc5)c(C)nn4c3C)CC2)cc1	Cruzain inh noDet inconclusive
COC(=O)c1ccc(C(NC(=O)OCc2ccccc2)/C(=C/[C@@H](C)C(=O)NCc2nc3ccccc3s2)c2cccnc2)cc1 (stereo not given in full)	Cruzain inh noDet inconclusive
O=C(Nc1ccc([N+](=O)[O-])cc1)C1CC1(c1ccccc1)c1ccccc1 (stereo not given)	none
N/C(=N/O)c1nc(N2CCCC2)nc(N(c2ccccc2)c2ccccc2)n1	none
Cc1ccc2nc(N3CCN(c4cccc(C)c4C)CC3)c3nnnn3c2c1	Cruzain inh noDet 3.98µM!
N#Cc1ccccc1NC(=O)C(=O)NCC(c1ccc2c(c1)OCO2)N1CCOCC1 (stereo not given)	none
O=c1[nH]c(=O)n(CCc2ccc(F)cc2)c(O)c1C=NCc1ccc2c(c1)OCO2	Cruzain inh noDet inconclusive, Cruzain Triton 13µM
CC(C)C(=O)Nc1ccc2nc(SCC(=O)N3CCCC3)sc2c1	none
Cc1ccccc1Cn1c(=O)n(CCc2ccccc2)c(=O)c2ccccc21	none
Cc1ccc2c(c1)c(N=NC(N)=S)c(O)n2Cc1ccccc1	Cruzain inh noDet 2.5µM, Cruzain Triton inconclusive
O=C(N/N=C/c1ccc(Br)o1)c1ccc2c(c1)OCCO2	none
Cc1ccc(-c2cnc(NCc3ccc(C(F)(F)F)cc3)n2C)cc1	none
O=C(Nc1ncc(Cc2cccc(C(F)(F)F)c2)s1)c1ccc(-c2cccc([N+](=O)[O-])c2)o1	Cruzain inh noDet 10µM
COc1ccc(OC)c(NC(=O)c2cccc(S(=O)(=O)N(Cc3ccccc3)c3ccccc3OC)c2)c1	Cruzain inh noDet inconclusive
C=CCOc1ccc(C=Nc2cccc(Cl)c2)c(O)c1	none
O=C(CCCN1CCC(n2c(=O)[nH]c3ccccc32)CC1)c1ccc(F)cc1	none
CCn1c2ccccc2c2nnc(SCC(=O)c3ccccc3)nc21	Cruzain inh noDet inconclusive
CNc1nc(OCC(F)(F)F)nc(N2CCOCC2)n1	none
CCN(CC)c1ccc(/C=N/NC(=O)c2cccc(S(=O)(=O)Nc3ccccc3OC)c2)c(O)c1	Cruzain inh noDet 20µM
CCC(C)NC(=O)CN(C)S(=O)(=O)c1ccc2c(c1)c(=O)n(C)c(=O)n2C (stereo not given)	none
O=c1c2ccccc2nc(SCc2nc(-c3ccccc3)no2)n1-c1ccc(F)cc1	Cruzain inh noDet 25µM
COCCCN1C(=O)C(=O)/C(=C(/O)c2ccc(OC)cc2C)C1c1cccnc1 (stereo not given)	none
Cc1cc2c(cc1C)CSC(c1ccc3ccccc3c1O)SC2	Cruzain inh noDet 25.1µM
CCCn1cc(S(=O)(=O)c2ccc(OCC)cc2)c(=O)c2cc(C)ccc21	none
Cc1ccc(S(=O)(=O)N/N=C\c2ccc3c(c2)OCO3)cc1	none
CSc1nc2c(c(=O)n1Cc1ccccc1)SC(C)C2 (stereo not given)	none
CC(=O)c1ccc(NC(=O)CN2C(=O)/C(=C/C=C/c3ccccc3)SC2=S)cc1	Cruzain inh noDet 10µM
CCSc1nc2ccccc2c(=O)n1OCC(=O)OC	none
COc1ccc(C(c2nnnn2CC2CCCO2)N2CCN(c3ccccc3)CC2)cc1 (stereo not given)	none
Clc1nc2ccccc2cc1/C=N/Nc1nc2ccccc2[nH]1	Cruzain inh noDet inconclusive, Cruzain Triton 28.2µM
Cc1nn(-c2ccccc2)c(N2CCCC2)c1/C=N/NC(=O)c1cc(-c2ccccn2)nc2ccccc12	none
CCCC/C=C/C(NC(=O)c1ccccc1)c1ccccc1 (stereo not given)	none
Cc1cccc(C)c1OCC(O)Cn1ccnc1C (stereo not given)	none
Cc1ccc(C)c(CN2C(=O)c3ccccc3S(=O)(=O)c3ccc(C(=O)NCCC4=CCCCC4)cc32)c1	Cruzain inh noDet 32µM
CN(C)CCNC(=O)CCCn1c(=O)c2cccn2c2ccccc21	none
COc1ccc(-c2nc3cnc(Nc4ccccc4)nc3n(Cc3cccs3)c2=O)cc1	none
Cc1ccc2nc(/N=C(\N)NC(=O)N3c4ccccc4Sc4ccccc43)nc(C)c2c1	Cruzain inh noDet inconclusive
CCOc1ccc(N(CC(=O)NCc2cccs2)S(=O)(=O)c2c(C)noc2C)cc1	none
Cc1ccc(S(=O)(=O)c2c(Nc3ccc(C)c(C)c3)sc(C(=O)c3ccc4c(c3)OCO4)c2N)cc1	Cruzain inh noDet 2.51µM
N#CCc1c(C#N)c(N)nc(N2CCN(c3ccc(F)cc3)CC2)c1C#N	Cruzain inh noDet 16µM
